Assay results taken from PubChem BioAssay (NCI).
Compounds without any hit were thinned out: in the full panel of roughly 83,000, 20% have a hit.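 Activity criterion: percent growth below 10, measured after cells in 96-well plates were exposed to a single compound concentration for 48 hours.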 A number with no mark means an inactive call. The source made the active and inactive calls.

Test system: MDA-MB-468 breast
Assay: NCI-60 one-dose screen, 48 h (100 = growth as untreated, 0 = no growth, -100 = all killed)
Conditions: 10 µM unless noted

Structure (SMILES) | growth
Cc1cc(=O)oc2cc(O)cc(O)c12 | 103%
O=C(CCCCCCC(=O)Nc1ccccc1)NO | 12.1%
C/C=C(/C)C(=O)O[C@@H]1CC(C)(C)CC2C34OC(=O)[C@@]21CC[C@@]3(C)[C@]1(C)CCC2C(C)(C)C(=O)CC[C@]2(C)C1C[C@@H]4O (stereo not given in full) | 13.1%
O=C1CCc2ccccc2N1 | 98.8%
Cc1noc(C)c1C(=O)OCc1coc2ccccc2c1=O | 24.5%
CCCCN1C(=O)CC(SC2CC(=O)N(CCCC)C2=O)C1=O (stereo not given) | 105%
Cc1[c-]onc1C.Cc1[c-]onc1C.[Ag].[Ag].[NH-]S(=O)(=O)c1ccc(N=Nc2cc(N=Nc3ccc(S([NH-])(=O)=O)cc3)c3c(NC(=O)C(Cl)Cl)cccc3c2OC(=O)C(Cl)Cl)cc1 | 53.9%
COCCn1cc(-c2nc(-c3cn(CCOC)c4ncccc34)cs2)c2ccccc21 | -17.4% (active)
CCC(=O)Nc1ccc(-c2nc(-c3cccc(OC)c3)c(-c3ccnc(Br)c3)[nH]2)cc1 | 38.9%
Cc1ccc2c(n1)C(=O)C(Cl)=C(Nc1ccc(N3CCN(C)CC3)cc1)C2=O | -84.6% (active)
O=S(=O)(NCCNc1cc(-c2c(-c3cccc(O)c3)nc3sccn23)ccn1)c1ccc(Cl)cc1 | 51.5%
CC1CCCCN1S(=O)(=O)c1ccc(CN=C=S)cc1 (stereo not given) | 17.4%
COc1cc(-c2cc(-c3nc4ccc(Cl)cc4[nH]3)[nH]n2)cc(OC)c1OC | 35.9%
Cn1ccc2c1CC1CN(Cc3ccco3)C(=O)C1C2C(=O)O (stereo not given) | 104%
N#Cc1c(-c2cccc(Cl)c2)cc(-c2cccc(Cl)c2)[nH]c1=O | 73.2%
N#CC1=C2NCCCNc3oc(nc3C#N)Cc3ccccc3CC(=N1)O2 | 75.1%
O=S(=O)(Cc1cccc2c(CS(=O)(=O)c3ccc(Cl)cc3)cccc12)c1ccc(Cl)cc1 | 97%
Cc1cn(-c2cc(C(=O)Nc3cccc(C#Cc4cccc5[nH]nc(N)c45)c3)cc(C(F)(F)F)c2)cn1 | 69.6%
CC1(C)CC(=O)NC1=O | 100%
CCCCCCCCCCCCOC(=N)N(C)C | 104%

Structure (SMILES) | growth
CN1CCC(=C(c2ccccc2)c2ccccc2)C(c2ccccc2)C1 (stereo not given) | 87.6%
COc1ccc(Nc2nc(NCc3ccccc3)c3ccccc3n2)cc1 | 40.2%
COc1ccc(CCNC=O)cc1OC | 77.7%
C=C1C(=O)O[C@H]2[C@H]1CC/C(COC(=O)c1cc3ccccc3o1)=C\CC[C@@]1(C)O[C@@H]21 | -71.2% (active)
CCCCOC(=O)c1cccc([N+](=O)[O-])c1 | 101%
COc1ccc(/C=N/NC(=O)c2[nH]c3ccc(Br)cc3c2-c2ccccc2)s1 | -24% (active)
Cc1cc2nc(NC(=O)CN3CCN(CCN4C(=O)c5cccc6cccc(c56)C4=O)CC3)sc2cc1C | 86.3%
c1ccc(Cn2cc3c(c2)-c2nc(Nc4ccccc4)ncc2CC3)cc1 | 115% [100 µM]
COc1ccc(C(=O)C/C(=C\c2ccc(Cl)cc2)C(=O)NCc2ccccc2)cc1 | 69.7%
C=C1C(=O)O[C@H]2[C@H]1CC/C(CNC(=O)c1cc3cc(OC)ccc3[nH]1)=C\CC[C@@]1(C)O[C@@H]21 | -67.7% (active)
O=C(O)C(C(=O)O)c1cccc2ccccc12 | 101%
Cc1cccc2c3c(sc12)C(c1ccc(Cl)cc1)c1c(nc(CC(=O)Nc2ccccc2)[nH]c1=O)O3 (stereo not given) | 9.75% (active)
COc1ccc(-c2cn[nH]c2-c2cc(OC)c(OC)c(OC)c2)cc1 | 11.8%
COc1cccc(OC)c1C(=O)N[C@@H]1C(=O)N2[C@@H]1SC(C)(C)[C@@H]2C(=O)O | 114%
Cc1cccc([N+](=O)[O-])c1Cl | 92.4%
CC12CCC3c4ccc(O)cc4CCC3C1CCC2=O (stereo not given) | 96.4%
C1CCN(c2nc(N3CCCCC3)nc(N3CCOCC3)n2)CC1 | 107%
CC(C)C(NC(=O)CN)C(=O)O (stereo not given) | 104%
N#Cc1c(-c2cccs2)cc(-c2cnccn2)nc1SCC(=O)N/N=C/c1cccs1 | 64.6%
Cc1c2cnccc2c(C)c2c1c1cc(O)ccc1n2C(C)C | 24.3%
